Hits are enriched below; roughly 9.4% of the tested compounds scored in any of these assays.
HTT ATP protect: cytoprotection in Huntington HTT-Q103 PC12 cell model; PC12 HTT-Q103 induced, cytoprotection, ATP luminescence, 40 h; Potency, µM (top dose mostly 56.4 µM), most hits filed as activators; 0.14% of 230,000 active; further: nearly all actives have a fitted effect of over 45% in size
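Compounds added alongside 100 nM tebufenozide, which induces toxic Q103 huntingtin exon 1-GFP in stable PC12 cells; surviving cells quantified by luminescent ATP measurement. Medium: phenol red-free DMEM, 5% equine and 5% calf serum.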
HPGD block: inhibitors of human 15-hydroxyprostaglandin dehydrogenase (HPGD); P15428; purified HPGD, NADH fluorescence kinetic, PGE2 substrate; Potency, µM, hits mostly inhibitors; 4.3% of 150,000 active; AID 894; active means well fitted inhibition curve with a large enough effect, not every such curve was filed as active; inconclusive means small, poorly fitted or top-dose-only effect, or another doubt; inactive means no such curve, though single readings can be large or run the other way
Target sequence (P15428 whole entry, looked up): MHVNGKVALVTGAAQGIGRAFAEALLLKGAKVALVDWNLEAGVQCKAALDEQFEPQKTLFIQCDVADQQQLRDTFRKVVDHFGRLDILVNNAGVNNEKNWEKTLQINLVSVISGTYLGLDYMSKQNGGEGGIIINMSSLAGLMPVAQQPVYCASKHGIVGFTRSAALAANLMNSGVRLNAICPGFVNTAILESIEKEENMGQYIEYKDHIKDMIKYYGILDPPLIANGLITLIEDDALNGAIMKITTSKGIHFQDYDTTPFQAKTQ
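NADH formation kinetics: reaction with 30 uM PGE2 and 1 mM NAD+ (final), 20 nM enzyme, Tris-HCl pH 8 with Tween 20, after 15 min compound preincubation at room temperature. Fluorescence change, last versus first of five reads.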
ALDH1A1 block: ALDH1A1 (human) enzyme inhibition; P00352; Purified ALDH1A1, NADH fluorescence, propionaldehyde substrate; Potency, µM (titrated, usually from 75.3 µM), most hits filed as inhibitors; 7.3% of 220,000 active; AID 1030; active means well fitted inhibition curve with a large enough effect, not every such curve was filed as active; inconclusive means small, poorly fitted or top-dose-only effect, or another doubt; inactive means no such curve, though single readings can be large or run the other way
Target sequence (P00352 whole entry, looked up): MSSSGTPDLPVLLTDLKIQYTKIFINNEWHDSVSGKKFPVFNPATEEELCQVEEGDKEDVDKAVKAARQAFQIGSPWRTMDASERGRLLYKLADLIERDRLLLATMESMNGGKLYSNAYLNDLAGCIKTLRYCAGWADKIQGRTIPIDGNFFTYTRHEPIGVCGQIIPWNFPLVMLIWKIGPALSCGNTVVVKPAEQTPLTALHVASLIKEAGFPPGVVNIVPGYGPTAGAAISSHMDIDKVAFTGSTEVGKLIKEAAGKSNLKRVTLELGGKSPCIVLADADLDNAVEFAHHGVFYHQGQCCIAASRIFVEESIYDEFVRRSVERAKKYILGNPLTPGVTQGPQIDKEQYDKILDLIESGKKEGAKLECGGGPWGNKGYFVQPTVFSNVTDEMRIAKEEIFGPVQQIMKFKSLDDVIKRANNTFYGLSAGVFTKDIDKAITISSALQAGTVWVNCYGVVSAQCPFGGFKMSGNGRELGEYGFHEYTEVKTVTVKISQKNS
HTT aggregate: reduces HttQ103-GFP aggregates in PC12 cells; PC12 HttQ103-GFP aggregates, Acumen cytometry, 40 h; Potency, µM (doses to about 46.1 µM), usual class: inhibitors; 1.1% of 220,000 active; AID 1688; further: nearly all actives have a fitted effect of over 60% in size
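Aggregate formation scored by laser-scanning cytometer (488 excitation, 500–530 emission) in lysed PC12 cells expressing Q103-GFP after 100 nM tebufenozide induction; library tested in dose series, with ATPLite reagent added in the multiplex.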
IMPase cell inh: membrane-permeable compound that blocks inositol monophosphatase | inhibition (IP1 accumulation), % at 46.1 µM | 120,000 tested, under 10 active | CHO-M1 cells, IP1 accumulation, HTRF TR-FRET ratio | P97697 | AID 901; active means well fitted curve in the direction sought with a large enough effect in the signal ratio, not every such curve was filed as active; inconclusive means small, poorly fitted or top-dose-only effect, or a change in a side signal; inactive means no such curve, though single readings can be large or run the other way; the % refers to the signal ratio;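 further: cells stimulated with carbachol in lithium chloride buffer; higher means more IMPase inhibition seen as more IP1 and lower FRET ratio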
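Carbachol-driven Gq signalling in CHO-M1 cells (2000/well) generates IP1. Compounds that block IMPase raise IP1 and so reduce the FRET signal from Eu-anti-IP1 and d2-IP1 after a 10 min room-temperature lysis.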
IMPase Li inh: cell-permeable IMPase inhibitors with lithium potentiation | CHO-M1 cells, IP1 TR-FRET (IP-One), carbachol + lithium | Potency, µM (titrated, usually from 59.4 µM), hits mostly inhibitors | 0.35% of 210,000 active | AID 1457;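 further: IP1 builds up when IMPase is blocked and the TR-FRET signal falls; nearly all actives have a fitted effect of over 50% in size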
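Test compounds were applied to CHO-M1 cells previously cultured for 16–30 h at 2000 per well. A small lithium amount accompanied them; after 30 min at 37C, IP1 was quantified by TR-FRET.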
Hits are given with their value; 0 = inactive; ? = inconclusive; - = no result shown; ! = not confirmed by another sample; [ ] = remark or other dose. Unless noted, the call rests on the fitted dose curve; in most records, active means well fitted curve in the direction sought with a large enough effect; inconclusive means small, poorly fitted or top-dose-only effect, or another doubt; inactive means no such curve, though single readings can be large; an effect the other way counts as inactive or inconclusive.

SMILES | HTT ATP protect | HPGD block | ALDH1A1 block | HTT aggregate | IMPase cell inh | IMPase Li inh
FC(F)(F)c1cnc2c(-c3ccccc3)n[nH]c2c1 | 0 | - | 0 | 0 | - | 0
Cc1ccc(NC(=O)/C=C/c2ccc(C)o2)c(C)c1 | - | - | - | - | 0 | -
O=S(=O)(CCSc1ccccn1)c1nc2ccccc2s1 | 0[0.074 µM] | 0 | 0.224µM | ? | 0 | 0
C=CCn1c(-c2ccccc2)c[nH]c1=S | 0 | ? | ? | ? | 0 | 0
O=C(NCc1ccco1)c1cccc(NS(=O)(=O)c2ccccc2F)c1 | 0[10 µM] | 0 | 3.5µM | 0 | - | 0
CN(C)c1cc[n+](Cc2c(Cl)cccc2Cl)cc1 | 0[10 µM] | 0 | 0 | 8.9µM | 0 | 0
COC(=O)C1=C(C)Nc2nnnn2C1c1ccco1 (configuration not stated) | 0 | ? | 10µM | 0 | 0 | 0
C#CCOC(=O)[C@H](N)CC(N)=O | 0[10 µM] | 0 | 0[13.5 µM] | - | - | 0
Fc1ccc([C@H]2CCNC[C@H]2COc2ccc3c(c2)OCO3)cc1 | 0 | 0 | ? | - | 0 | 0
CCOc1ccc(C)cc1S(=O)(=O)N1CCCCC1 | 0[0.074 µM] | 0 | 0 | 0 | 0 | 0
c1ccc(COc2ccc(CNCc3cccnc3)cc2)cc1 | 0[10 µM] | - | 0 | 0 | - | 0
Cc1ccc(O)c(N=NC2=C(O)CC(C)(C)CC2=O)c1 | - | 0 | 6.31µM | ? | - | 0
COc1cccc(-c2ccc3ncnc(NC4CC4)c3c2)c1 | 0 | - | ? | - | - | 0
Cc1ccc2nc3sc(C(=O)N4CCCc5ccccc54)c(N)c3cc2c1 | 0[10 µM] | 0 | 0 | 0 | 0 | 0
CCN1C(=O)N/C(=C/c2ccc(Sc3ccc(C)cc3)o2)C1=O | 0 | ? | ? | 0 | 0 | 0
O=C(O)c1ccccc1C(=O)Nc1nccs1 | 0 | 0 | 0 | 0 | 0 | 0
COC(=O)[C@@H]1CCCN1C(=O)[C@@H](C)CO | 0[10 µM] | - | 0[13.5 µM] | - | - | -
COCCNc1nc(-c2ccccc2CN(C)C)nc2ccccc12 | 0 | 0 | 0 | - | - | 0
NNC(=O)Cc1cccnc1 | 0[10 µM] | 0 | 0[13.5 µM] | - | - | 0
Nc1ccc(CC2SC(=O)NC2=O)cc1 (configuration not stated) | 0 | 0 | 0 | 0 | 0 | 0
CC(NC(=O)CN1CCC(C(N)=O)CC1)c1ccccc1 (configuration not stated) | 0[10 µM] | 0 | 0 | 0 | 0 | 0
O=C1CCCC=C1[C@@H](O)COCc1ccccc1 | 0[10 µM] | - | 0[13.5 µM] | - | - | -
c1ccc2c(c1)nnn2CN1CCOCC1 | 0[10 µM] | 0 | 0[13.5 µM] | - | - | 0
C=CCOC(=O)C(C(C)=O)C(NC(=O)OC)c1cccc(C)c1 (configuration not stated) | ? | - | 0[13.5 µM] | - | - | -
Cc1ccc(C2CC(C(F)(F)F)n3nc(C(=O)NCc4c(C)nn(C)c4C)c(Cl)c3N2)cc1 (configuration not stated) | 0 | 0 | 0 | 12.6µM | 0 | 0
SMILES | HTT ATP protect | HPGD block | ALDH1A1 block | HTT aggregate | IMPase cell inh | IMPase Li inh
O=S(=O)(NCCNC/C=C/c1ccc(Br)cc1)c1cccc2cnccc12 | 0 | 0 | 22µM! | - | - | 0
COc1ccc(CN(C(C)=O)c2cccc(C)c2C)cc1 | 0 | 0 | 5.01µM | 0 | 0 | 0
CCOc1ccc(C(C)(C)C)cc1S(=O)(=O)N1CCOCC1 | 0[0.074 µM] | 0 | 3.2µM | ? | 0 | 0
Cc1ccccc1C1c2[nH]c3ccccc3c2CCN1C(=O)c1ccc(=O)n(C)n1 (configuration not stated) | 0 | - | 32µM | 0 | - | 0
CC(C)CSc1n[nH]c(=S)s1 | - | - | 0.631µM | 0 | - | 0
COC(=O)c1ccc(C2c3c(oc4ccccc4c3=O)C(=O)N2CCCN2CCOCC2)cc1 (configuration not stated) | 0 | 0 | ? | 0 | 0 | 0
N#Cc1cc2c(nc1SCc1ccccc1)CCCC2=O | 0[10 µM] | 0 | ? | 0 | 0 | 0
CCOC(=O)c1sc2nc(NC(=O)COc3ccccc3)sc2c1C | 0 | ? | ? | 0 | 0 | 12.6µM
C/C(=N/Nc1ccc(C(=O)O)cc1)c1ccc(O)c(O)c1O | 0[10 µM] | 25.1µM | ? | 0 | - | 0
O=[N+]([O-])c1cc([N+](=O)[O-])c2c(=Nc3ccccc3)n(-c3ccccc3)n(O)c2c1 | 0 | - | 0.35µM | 0 | - | 0
CCOC(=O)c1ccc(N2Cc3ccccc3C2)cc1O | 0 | 0 | 20µM | 0 | 0 | 0
Fc1cc2[nH]c(=S)[nH]c2cc1Cl | 0[10 µM] | - | 32µM | 0[9.22 µM] | - | -
COc1ccc(C2C3=C(CC(C)(C)CC3=O)OC(N)=C2[N+](=O)[O-])cc1 (configuration not stated) | 0[10 µM] | 0 | 19µM | 0 | - | 0
Cc1nn(-c2ccccc2)c(N)c1N=Nc1cccc(S(=O)(=O)N2CCOCC2)c1 | 0[10 µM] | - | - | 0[9.22 µM] | - | -
C=CS(=O)(=O)c1ccc(Oc2ccc(S(=O)(=O)C=C)cc2)cc1 | 0[10 µM] | 0 | 0.032µM | - | - | 0
COCCNC(=O)/C(C#N)=C1\N=C(N)c2ccccc21 | 0[10 µM] | 14.1µM | ? | ? | - | 0
COc1ccccc1N1CCN(C(=O)/C=C/c2ccc(C)cc2)CC1 | 0[10 µM] | 0 | 0 | 0 | - | 0
CCOc1ccccc1NC(=O)C(C)N(c1ccccc1)S(C)(=O)=O (configuration not stated) | - | - | - | - | 0 | -
Cc1cccc(NC(=O)COC(=O)c2cc(C)oc2C)c1 | 0 | - | 0 | 12.6µM | - | 0
CSc1nc(-c2ccco2)nn1C(=O)c1ccc(C)cc1 | 0 | ? | 0 | 0 | 0 | 0
N#CC1=C(N)NC(SCc2ccccc2)=C(C#N)C12CCCCC2 | 0 | 0 | 13µM | ? | 0 | 0
CCCCOC(=O)Nc1ccc(C)c(Cl)c1 | 0 | 16µM | 0 | 0 | 0 | 0
O=c1/c(=C\c2ccc(O)cc2)sc2n1C(c1ccccc1)C(c1ccccc1)=NN=2 (configuration not stated) | 0 | 16µM | 8.9µM | 0 | 0 | 0
COc1ccccc1NC(=O)CCSCCC(=O)Nc1ccccc1OC | 0[0.074 µM] | 0 | 14.1µM | 0 | - | 0
COCCNC(=O)CSc1nc(-c2ccccc2)cs1 | 0 | 32µM | 0 | 0 | ? | 0
COc1ccc(-c2[nH]ncc2CN(Cc2nccn2C)C(C)C)c(F)c1 | 0[10 µM] | - | 22µM | 0[9.22 µM] | - | 0
O=C1OC(c2ccccc2)=C/C1=C\N1CCOCC1 | 0 | 0 | 11µM | ? | 0 | 0
O=C1NC[C@H](c2ccccc2)N1 | 0 | 0 | 0 | - | - | 0
CC(/C=N/NC(=O)c1c(Br)cnn1C)=C\c1ccccc1 | 0[10 µM] | 0 | 0 | 0 | - | 0
CCN1CCC2(CC1)N=C(c1ccc(F)cc1)C(=S)N2C(=O)c1ccc(C(C)(C)C)cc1 | 0[10 µM] | - | 28µM | 0 | 0 | -

Screening results (PubChem)
